Experimental findings from PubChem BioAssay (NCI) are described below.

Compounds without any hit were thinned out: in the full panel of roughly 83,000, 20% have a hit.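 Note: values are percent growth. 100 is the growth of untreated cells, values between 100 and 0 indicate rising inhibition; between -100 and 0 indicates cell death.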 Values without a mark were called inactive. Calls of active or inactive are those of the source. The calls were made as follows: active = growth percent below 10; inactive = the rest.

Test systems include SR leukemia; RPMI-8226 leukemia; OVCAR-5 ovarian; OVCAR-4 ovarian; SK-OV-3 ovarian; IGROV1 ovarian; OVCAR-3 ovarian; HS 578T breast; NCI/ADR-RES ovarian; T-47D breast; BT-549 breast; MDA-MB-435 melanoma; SW-620 colon; MCF7 breast; HCT-116 colon; HCC-2998 colon; KM12 colon; OVCAR-8 ovarian.
Common to all, as to assay: NCI-60 one-dose screen, 48 h (100 = growth as untreated, 0 = no growth, -100 = all killed)
Holding throughout (details): 10 µM unless noted

Turning to `CC1=NC2=NC(=O)/C(=C3/N=C(C)C=C(c4ccccc4)N3N)NN2C(c2ccccc2)=C1`, the growth in the test with SR leukemia is 116%; in the test with RPMI-8226 leukemia, 111%; in the test with OVCAR-5 ovarian it was 101%; in the test on OVCAR-4 ovarian, 96.7%; with SK-OV-3 ovarian it was 98.8%; with IGROV1 ovarian, 70.1%. In addition, the growth in the test with OVCAR-3 ovarian was 108%; in the test on HS 578T breast it was 116%; in the test on NCI/ADR-RES ovarian it was 108%; in the test on T-47D breast it was 102%; in the test with BT-549 breast it was 111%; in the test on MDA-MB-435 melanoma, 108%. For the same compound, the growth in the test on SW-620 colon is 108%; in the test with MCF7 breast, 93.6%; with HCT-116 colon, 102%; with HCC-2998 colon, 110%; in the test on KM12 colon, 98.4%.
Regarding `CC(C)C[C@@H]1N[C@@]2(C(=O)Nc3ccccc32)[C@@H](c2ccc(F)cc2)[C@@H]1C(=O)c1ccc(O)cc1`, the growth is 73.5% with SR leukemia; 97.1% in the test with OVCAR-8 ovarian; 95.6% in the test on OVCAR-5 ovarian; 89.6% with OVCAR-4 ovarian; 108% with SK-OV-3 ovarian; 53.4% with IGROV1 ovarian. In addition, the growth in the test on OVCAR-3 ovarian is 96.9%; in the test on HS 578T breast, 84.5%; with NCI/ADR-RES ovarian, 94.1%; in the test with T-47D breast, 76.5%; in the test on BT-549 breast, 113%; in the test with MDA-MB-435 melanoma, 102%. Further, the growth is 101% with SW-620 colon; 92.5% in the test with MCF7 breast; 86.7% in the test with HCT-116 colon; 108% in the test on HCC-2998 colon; 96.1% with KM12 colon.
For the compound `c1ccc(C(c2nc3ncncc3[nH]2)N2CSc3nc4ccccc4n3C2)cc1` (stereo unspecified), the growth with SR leukemia was 111%; in the test on RPMI-8226 leukemia it was 104%; in the test with OVCAR-5 ovarian it was 103%; in the test on SK-OV-3 ovarian it was 102%; with IGROV1 ovarian, 99.9%; in the test on OVCAR-3 ovarian, 105%. The growth was 108% in the test with HS 578T breast; 104% in the test on NCI/ADR-RES ovarian; 110% in the test with T-47D breast; 102% in the test with BT-549 breast; 105% in the test with MDA-MB-435 melanoma; 98% in the test with SW-620 colon. In addition, the growth in the test on HCT-116 colon is 114%; with HCC-2998 colon it was 107%; with KM12 colon it was 94.4%.
In the case of `O=C(Nc1nc2ccc([N+](=O)[O-])cc2s1)Nc1ccccc1Cl`, the growth was 18.1% in the test on SR leukemia; 12.8% in the test with OVCAR-8 ovarian; 81.8% with OVCAR-5 ovarian; 14% in the test on OVCAR-4 ovarian; 22.8% in the test on SK-OV-3 ovarian; 39.1% in the test on IGROV1 ovarian. Besides, the growth in the test with OVCAR-3 ovarian was 16.8%; in the test with HS 578T breast it was 46.9%; with NCI/ADR-RES ovarian it was 47.1%; in the test on T-47D breast it was -0.208% (active); in the test on BT-549 breast, 36.9%; in the test on MDA-MB-435 melanoma it was 19.6%. Further, the growth is 46.1% in the test with SW-620 colon; 55.8% with MCF7 breast; 21.4% in the test on HCT-116 colon; 47.6% in the test with HCC-2998 colon; 26.4% in the test with KM12 colon.
`CC[C@]12C=CCN3CC[C@@]4(c5cc(NC(=O)COc6cc(O)c7c(=O)cc(-c8ccccc8)oc7c6)c(OC)cc5N(C)[C@H]4[C@@](O)(C(=O)OC)[C@@H]1OC(C)=O)[C@@H]32`: the growth with SR leukemia was -30.7% (active); in the test on OVCAR-8 ovarian it was -17.7% (active); with OVCAR-5 ovarian, -86% (active); with OVCAR-4 ovarian, -66.9% (active); in the test with SK-OV-3 ovarian it was -86.1% (active); in the test on IGROV1 ovarian, -77.7% (active). The growth in the test on OVCAR-3 ovarian is -86.2% (active); in the test on HS 578T breast it was 2.1% (active); in the test with NCI/ADR-RES ovarian, -49.9% (active); in the test with T-47D breast, -60.5% (active); in the test on BT-549 breast, -36.2% (active); with MDA-MB-435 melanoma, -44.7% (active). The growth with SW-620 colon was 7.84% (active); in the test on MCF7 breast, -44.3% (active); in the test on HCT-116 colon, -89.2% (active); in the test on HCC-2998 colon it was -98.2% (active); in the test on KM12 colon, -82.2% (active).
With `O=C(Nc1cccc(Cl)c1)Nc1nc2ccc([N+](=O)[O-])cc2o1`, the growth was 50.8% in the test with SR leukemia; 6.36% (active) in the test with OVCAR-8 ovarian; 47.7% in the test with OVCAR-5 ovarian; -3.53% (active) in the test on OVCAR-4 ovarian; 12.9% with SK-OV-3 ovarian; 20.8% with IGROV1 ovarian. Besides, the growth with OVCAR-3 ovarian is -13.9% (active); with HS 578T breast, 36.4%; in the test with NCI/ADR-RES ovarian, 10.4%; in the test on T-47D breast it was -10.9% (active); in the test on BT-549 breast it was 24%; in the test with MDA-MB-435 melanoma, 19.2%. In addition, the growth with SW-620 colon is 7.83% (active); in the test with MCF7 breast, 12.1%; with HCT-116 colon, 5.21% (active); in the test on HCC-2998 colon it was 24.3%; in the test with KM12 colon it was 7.17% (active).
Regarding `CC(c1ccccc1)N1CSc2nc3ncncc3n2C1` (stereo unspecified), the growth in the test with SR leukemia is 88.2%; in the test with RPMI-8226 leukemia, 26.4%; in the test on OVCAR-5 ovarian, 39.7%; in the test with OVCAR-4 ovarian, 27.1%; in the test with SK-OV-3 ovarian, 24.8%; with IGROV1 ovarian it was 45.5%. Further, the growth in the test on OVCAR-3 ovarian is 33.1%; in the test on HS 578T breast it was 64.2%; in the test with NCI/ADR-RES ovarian, 26.7%; in the test with T-47D breast it was 34%; in the test on BT-549 breast, 59%; in the test with MDA-MB-435 melanoma, 23.5%. Moreover, the growth with SW-620 colon is 41.1%; in the test with MCF7 breast, 5.38% (active); with HCT-116 colon it was 19.2%; with HCC-2998 colon, 23.8%; in the test on KM12 colon, 21.8%.
Turning to `CC1=NC2=NN3C(=NN2C(c2ccccc2)=C1)N=NC(c1ccc(Br)cc1)=C3c1ccc(Br)cc1`, the growth is 102% in the test with SR leukemia; 111% with RPMI-8226 leukemia; 104% in the test on OVCAR-5 ovarian; 108% in the test with OVCAR-4 ovarian; 116% with SK-OV-3 ovarian; 99.3% with IGROV1 ovarian. In addition, the growth in the test with OVCAR-3 ovarian was 114%; in the test on HS 578T breast it was 105%; with NCI/ADR-RES ovarian, 119%; with T-47D breast, 108%; in the test with BT-549 breast, 115%; with MDA-MB-435 melanoma it was 110%. Moreover, the growth with SW-620 colon was 96.6%; in the test with MCF7 breast it was 94.4%; with HCT-116 colon it was 117%; in the test on HCC-2998 colon, 112%; with KM12 colon, 104%.
In the case of `COc1cc2c(cc1OC)C(Sc1ccc(C)cc1)c1c(nc(N)c(C#N)c1N)O2` (stereo unspecified), the growth was -4.56% (active) in the test with SR leukemia; 3.56% (active) in the test on OVCAR-8 ovarian; -78.8% (active) with OVCAR-5 ovarian; -59.2% (active) in the test on OVCAR-4 ovarian; -70.9% (active) with SK-OV-3 ovarian; -72.8% (active) in the test on IGROV1 ovarian. Besides, the growth in the test on OVCAR-3 ovarian was -80.7% (active); in the test with HS 578T breast, -6.15% (active); in the test on NCI/ADR-RES ovarian it was -32.1% (active); in the test with T-47D breast, -28.9% (active); with BT-549 breast it was 35%; with MDA-MB-435 melanoma, -31.3% (active). The growth with SW-620 colon is -36.6% (active); in the test on MCF7 breast, -66.9% (active); with HCT-116 colon it was -69.6% (active); in the test with HCC-2998 colon, -85.2% (active); in the test with KM12 colon, -52.5% (active).
